Records with an inconclusive call do not appear. Values without a mark were called inactive. Calls of active or inactive are those of the source. Unless noted, the call rests on the fitted dose curve; in most records, active means well fitted curve in the direction sought with a large enough effect in the repeat runs; inconclusive means weak or mixed curves; inactive means no such curve, though single readings can be large; an effect the other way counts as inactive or inconclusive.

Assay [1] can be described thus: qHTS assay to identify small molecule agonists of the vitamin D receptor (VDR) signaling pathway - cell viability counter screen (AID 743224). Further: series mostly up to about 63 µM; on the % scale 0 is the no-effect control and ±100 the full control effect; nearly all actives have a fitted effect of over 50% in size. The essentials: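 Here cell health was gauged by luminescent ATP detection (CellTiter-Glo, 30 min RT) in VDR-bla cells that had been incubated with test compounds for 16 h at 37C and 5% CO2.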
Assay [2] in a line: qHTS assay to identify small molecule agonists of the NFkB signaling pathway (AID 1159509; active means well fitted curve in the direction sought with a large enough effect in the signal ratio in the repeat runs, not every such curve was filed as active; the % refers to the signal ratio; further: series mostly up to about 61 µM; on the % scale 0 is the no-effect control and ±100 the full control effect). The essentials: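 NFkB-bla ME-180 cells carry a beta-lactamase reporter under an NF-kB response element. They were plated overnight, then exposed to compounds for 5 h at 37 C. Read-out is LiveBLAzer FRET after 1.5 hr at room temperature (405 nm excitation; 460/530 nm emission).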
Background: Quantitative high-throughput screening tests each substance at several concentrations.

The nature of assay [3]: qHTS assay to identify small molecule agonists of the NFkB signaling pathway - cell viability counter screen (AID 1159515; calls by dose curve; further: series mostly up to about 61 µM; on the % scale 0 is the no-effect control and ±100 the full control effect; nearly all actives have a fitted effect of over 55% in size). The essentials:
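5 hr compound treatment of NFkB-bla ME-180 cells (2,000/well, seeded overnight beforehand), followed by reporter substrate for 1.5 hr. CellTiter-Glo added afterward; luminescence after 30 min RT.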

Assay [4] is described as follows: qHTS assay to identify small molecule agonists of the endoplasmic reticulum stress response signaling pathway (AID 1159516; active means well fitted activation curve with a large enough effect in the signal ratio in the repeat runs, not every such curve was filed as active; the % refers to the signal ratio; further: on the % scale 0 is the no-effect control and ±100 the full control effect). The essentials: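 Reporter HeLa cells (ESRE-beta-lactamase) underwent 5 hr compound incubation at 37 C and 5% CO2 in quantitative HTS format. Detection followed 2 hr of FRET substrate loading at room temperature.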
Assay [5] in a line: qHTS assay to identify small molecule agonists of the endoplasmic reticulum stress response signaling pathway - cell viability counter screen (AID 1159517; calls by dose curve;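 further: HeLa cells carrying an ER stress response element beta-lactamase reporter; series mostly up to about 61 µM; on the % scale 0 is the no-effect control and ±100 the full control effect; nearly all actives have a fitted effect of over 50% in size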). The essentials: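 CellTiter-Glo was added to wells already read for beta-lactamase FRET, and luminescence was recorded 30 min later. Cells: ESRE-bla HeLa, 1,500 per well, compound exposure 5 hr at 37 C.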
The nature of assay [6]: qHTS assay to identify small molecule antagonists of the retinoid-related orphan receptor gamma (ROR-gamma) signaling pathway - cell viability counter screen (AID 1159520). Further: on the % scale 0 is the no-effect control and ±100 the full control effect; nearly all actives have a fitted effect of over 50% in size. Summed up: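 Tet-on ROR gamma CHO cells (1,000/well) were plated 4 hr, given compounds in DMSO for 2 hr at 37 C, then induced with 1 uM final doxycycline for 16 hr. Viability was read as ATP by CellTiter-Glo luminescence after 30 min.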

Assay [7] deals with Nuclear receptor ROR-gamma (Homo sapiens) (UniProt P51449). Description: qHTS assay to identify small molecule antagonists of the retinoid-related orphan receptor gamma (ROR-gamma) signaling pathway (AID 1159521;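 further: CHO cells with doxycycline inducible ROR-gamma driving an RORE luciferase reporter; top concentration of the series differs between compounds; on the % scale 0 is the no-effect control and ±100 the full control effect; nearly all actives have a fitted effect of over 50% in size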). The essentials: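 RORγ antagonism is scored from reduced reporter luminescence in Tet-on CHO cells. Induction used 1 uM final doxycycline hyclate for 16 h at 37 C, following a 2 h compound exposure.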

Assay [8] in a line: qHTS assay to identify small molecule agonists of the AP-1 signaling pathway - cell viability counter screen (AID 1159525; calls by dose curve; further: nearly all actives have a fitted effect of over 55% in size). The essentials: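 ME-180 AP-1-bla, 2500 cells/well, Opti-MEM + 0.5% dialyzed FBS; overnight 37 °C; cpd 15-pt titration, 5 h 37 °C; CellTiter-Glo 30 min RT; luminescence read; normalised to TOAB and DMSO controls.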
Assay [9] is described as follows: qHTS assay to identify small molecule agonists of the AP-1 signaling pathway (AID 1159526; calls by dose curve; further: on the % scale 0 is the no-effect control and ±100 the full control effect).
In assay [10] the target is Retinoic acid receptor RXR-alpha (Homo sapiens) (UniProt P19793). The assay is described as follows: qHTS assay to identify small molecule agonists of the RXR signaling pathway (AID 1159527; calls by dose curve; further: nearly all actives have a fitted effect of over 35% in size; further: potency means the concentration at half of the fitted maximal effect). Summed up:
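qHTS of the Tox21 10K library in GeneBLAzer RXR-alpha HEK 293T cells carrying a beta-lactamase reporter […]; 16 hr treatment, 9-cis retinoic acid as agonist control, FRET read-out.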

Assay [11] is described as follows: qHTS assay to identify small molecule agonists of the RXR signaling pathway - cell viability counter screen (AID 1159529). Summed up:
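Cell viability is measured by CellTiter-Glo luminescence, 30 min at room temperature, in wells already read for beta-lactamase. Engineered HEK 293T cells (RXR-alpha-UAS-bla) are dosed 16 hr at 37 C. Tetraoctyl ammonium bromide serves as positive control.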

Assay [12] can be described thus: qHTS assay to identify small molecule antagonists of the retinoid acid receptor (RAR) signaling pathway - cell viability counter screen (AID 1159551). Further: on the % scale 0 is the no-effect control and ±100 the full control effect; nearly all actives have a fitted effect of over 35% in size. The essentials: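 Seed C3RL4 cells; next day add compound, then retinol to 1 uM final; incubate 6 h at 37 C; add CellTiter-Glo; read luminescence after 30 min at RT.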
The nature of assay [13]: qHTS assay to identify small molecule antagonists of the retinoic acid receptor (RAR) signaling pathway (AID 1159552). Summed up: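 Quantitative HTS in C3RL4 RARE-luciferase reporter cells. Compounds were added with 1 uM (final) retinol; luminescence was read after 6 hr.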
The nature of assay [14]: qHTS assay to identify small molecule antagonists of the vitamin D receptor (VDR) signaling pathway - cell viability counter screen (AID 743225). Summed up: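 Cells (VDR-UAS-bla HEK 293T) are plated, rested 4 h at 37C, dosed with compound and 3 nM final 1-alpha,25-dihydroxy vitamin D3, and incubated 16 h. Viability is taken from CellTiter-Glo luminescence in the reporter wells.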

Assay [15] in a line: qHTS assay to identify small molecule agonists of the retinoic acid receptor (RAR) signaling pathway (AID 1159553). Further: on the % scale 0 is the no-effect control and ±100 the full control effect. The essentials:
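Activation of retinol signaling was monitored via a RARE luciferase reporter in C3RL4 cells. After 6 hr compound treatment at 37 C, detection reagent was added for 30 min at room temperature before luminescence reading.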

Retinoic acid receptor RXR-alpha (Homo sapiens), sequence (P19793 whole entry, looked up): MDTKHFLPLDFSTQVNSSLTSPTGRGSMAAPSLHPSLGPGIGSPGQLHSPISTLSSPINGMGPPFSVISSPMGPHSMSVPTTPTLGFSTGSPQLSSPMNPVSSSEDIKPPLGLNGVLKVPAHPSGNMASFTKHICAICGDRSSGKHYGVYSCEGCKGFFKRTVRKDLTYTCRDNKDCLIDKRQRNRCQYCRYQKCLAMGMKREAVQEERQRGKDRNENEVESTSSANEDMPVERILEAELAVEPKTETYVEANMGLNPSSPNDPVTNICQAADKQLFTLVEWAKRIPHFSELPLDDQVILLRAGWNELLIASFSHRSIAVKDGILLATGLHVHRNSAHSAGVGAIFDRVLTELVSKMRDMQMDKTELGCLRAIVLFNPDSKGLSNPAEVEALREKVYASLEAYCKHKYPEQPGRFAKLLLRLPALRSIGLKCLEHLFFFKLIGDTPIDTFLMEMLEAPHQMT

As to `ClCCCCl`, the Potency result in [1], in assay [5], in assay [6], in assay [7], in [8] and in [10] was “inactive” each time. The Potency entry in assay [11], in assay [12] and in assay [13] was “inactive” throughout. The call in assay [2], in assay [3], in assay [4] and in [9] was inactive.

Take `C=CC(=O)OCCN(C)C`: the Potency result in assay [1], in assay [14], in [5], in assay [6], in assay [7] and in [8] was “inactive” each time. In addition, the Potency entry in [10], in assay [11], in assay [12] and in assay [13] was “inactive” throughout. In addition, the compound was called inactive in assay [2], in [3], in assay [4] and in [9].

For the compound `Cl/C=C/CCl`, the Potency entry in assay [1], in assay [14], in [5], in [6], in assay [7] and in assay [8] was “inactive” throughout. Further, the Potency entry in [10], in [11], in assay [12] and in assay [13] was “inactive” each time. The compound was classed as inactive in assay [2], in assay [3], in [4] and in assay [9].

Regarding `CC(O)CCl` (centres undefined), the Potency result in assay [1], in assay [14], in [5], in assay [6], in assay [7] and in [8] was “inactive” each time. Besides, the Potency result in assay [10], in assay [11], in assay [12] and in assay [13] was “inactive” throughout. Also, the compound was classed as inactive in assay [2], in assay [3], in [4] and in [9].

Take `CCCOC(=O)Cc1ccc(OCC(=O)N(CC)CC)c(OC)c1`: the Potency entry in assay [1], in [14], in assay [5], in assay [6], in assay [7] and in [8] was “inactive” throughout. In addition, the Potency entry in assay [10], in [11], in [12] and in assay [13] was “inactive” each time. For the same compound, the result in assay [2], in assay [3], in assay [4] and in assay [9] was inactive.

Take `O=C(O)CBr`: the Potency entry in assay [14], in [5], in assay [6], in assay [7], in assay [8] and in assay [10] was “inactive” each time. The Potency entry in [11], in assay [12] and in [13] was “inactive” throughout. Also, the compound was classed as inactive in assay [2], in assay [3], in assay [4] and in [9].

As for `C(COCC1CO1)OCC1CO1` (centres undefined), the Potency result in [14], in assay [5], in assay [6], in assay [7], in [8] and in assay [10] was “inactive” throughout. For the same compound, the Potency entry in assay [11], in [12] and in assay [13] was “inactive” in each case. For the same compound, the result in [2], in assay [3], in assay [4] and in assay [9] was inactive.

As for `CNC(=O)Oc1cc(C)c(N(C)C)c(C)c1`, the Potency result in [1], in assay [14], in [5], in assay [6], in assay [7] and in assay [8] was “inactive” in each case. Moreover, the Potency entry in assay [11], in assay [12] and in [13] was “inactive” throughout. The compound was called inactive in assay [2], in [3], in assay [4] and in [9]. The Potency in [10] is 43.7 µM (active).

As for `O=C(O)C(Br)(Br)Br`, the Potency entry in [1], in assay [14], in [5], in assay [6], in assay [7] and in assay [8] was “inactive” throughout. Besides, the Potency result in assay [10], in [11], in assay [12] and in [13] was “inactive” throughout. For the same compound, the compound was called inactive in assay [2], in [3], in assay [4] and in [9].

Turning to `[O-][Br+2]([O-])O`, the Potency result in assay [14], in [5], in assay [6], in assay [7], in [8] and in [10] was “inactive” in each case. The Potency result in [11], in assay [12] and in [13] was “inactive” in each case. In addition, the result in assay [2], in assay [3], in assay [4] and in [9] was inactive.

On to `CC(Cl)(Cl)Cl`, for which the Potency result in [1], in assay [14], in [5], in assay [6], in assay [7] and in [8] was “inactive” in each case. Also, the Potency result in assay [10], in assay [11], in [12] and in assay [13] was “inactive” throughout. Moreover, the call in [2], in assay [3], in [4] and in assay [9] was inactive.

For `Brc1c(Br)c(Br)c(Br)c(Br)c1Br`, the activity change, negative = cytotoxicity in assay [1] is 9.04% [at 5.95 µM]; in assay [5], 1.86% [at 6.95 µM]; in assay [11], 7.53% [at 6.97 µM]. Besides, the activation is 0.368% [at 6.95 µM] in assay [2]; -0.555% [at 6.95 µM] in [4]; -7% [at 6.97 µM] in assay [9]; 13.1% [at 6.98 µM] in assay [10]; -2.33% [at 8.36 µM] in assay [15]. The activity, negative = cytotoxic in assay [3] is -11.1% [at 6.95 µM]. In addition, the activity, negative = cytotoxicity in assay [6] was 1.32% [at 8.39 µM]. For the same compound, in [7], the activity change, negative = inhibition was 19.7% [at 8.39 µM]. Further, the viability change, negative = cytotoxic in assay [8] was -3.27% [at 6.97 µM]. In addition, in assay [13], the activity, negative = inhibition was -18.1% [at 8.39 µM].

Regarding `Oc1ccc(Cc2ccc(O)cc2)cc1`, the Potency result in assay [1], in assay [14], in assay [5], in assay [6], in [7] and in assay [8] was “inactive” throughout. Further, the Potency entry in assay [10], in assay [11], in [12] and in assay [13] was “inactive” in each case. In addition, the call in assay [2], in [3], in assay [4] and in assay [9] was inactive.

As for `O=C(O)C(F)(F)C(F)(F)C(F)(F)C(F)(F)C(F)(F)C(F)(F)F`, the call in [2], in [3], in assay [4] and in assay [9] was inactive. The Potency result in assay [5], in assay [6], in assay [7], in [8], in [10] and in assay [11] was “inactive” each time. The Potency result in assay [12] and in assay [15] was “inactive” throughout.

The values are drawn from PubChem BioAssay (Tox21).
